# HDAC3 inh: inhibitors of human histone deacetylase 3; O15379; inhibition, % at 8.3 µM; 0.15% of 320,000 active; recombinant HDAC3, fluorogenic peptide/trypsin coupled, fluorescence; in the data active = inhibition above about 26%, passing the limit was not always enough
# Target sequence (O15379 whole entry, looked up): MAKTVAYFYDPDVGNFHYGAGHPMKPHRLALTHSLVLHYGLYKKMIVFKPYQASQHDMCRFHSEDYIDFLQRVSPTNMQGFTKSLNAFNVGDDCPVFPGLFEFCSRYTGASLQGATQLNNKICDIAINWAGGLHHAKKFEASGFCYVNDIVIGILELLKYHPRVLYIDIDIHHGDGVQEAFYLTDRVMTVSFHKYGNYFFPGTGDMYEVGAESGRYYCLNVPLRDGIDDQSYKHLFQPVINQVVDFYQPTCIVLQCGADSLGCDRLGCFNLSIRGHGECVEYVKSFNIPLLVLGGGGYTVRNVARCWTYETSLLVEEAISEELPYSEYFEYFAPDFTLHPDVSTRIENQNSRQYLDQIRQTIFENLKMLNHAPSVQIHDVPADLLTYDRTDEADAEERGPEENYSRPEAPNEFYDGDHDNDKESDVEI
# hiPSC survival: increases survival of single human iPS cells; 0.044% of 360,000 active; AID 602274; hiPSC single-cell survival, ATPlite luminescence; 100% = ROCK inhibitor wells, 0% = DMSO; survival enhancement, % at 20 µM; in the data active = survival enhancement above about 18%;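 note: cells exposed to compounds for 16 hours before the ATP read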
# LANA-H2A inh: blocks KSHV LANA binding to histone H2A/H2B; Q9QR71; inhibition, % (test concentration not listed); 0.6% of 320,000 active; cell-free LANA-H2A/H2B peptide, fluorescence polarization; in the data active = inhibition mostly above about 10%, no sharp cut-off; inactive = mostly below about 6.7%
# DAGLB inh: blocks human DAGLB lipase activity; Q8NCG7; HEK293T DAGLB membrane lysate, EnzChek fluorogenic substrate; inhibition, % at 5.17 µM; 0.059% of 340,000 active; AID 504411; in the data active = inhibition above about 34%;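 note: 0% = enzyme with vehicle and 100% = wells lacking enzyme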
# Starred values were filed as active, the others as inactive; . = no result given; + = active, no number; ! = repeats disagree. Only some compounds are listed: those with a hit (about 0.79% of all), similar ones and a draw of the others.
SMILES,HDAC3 inh,hiPSC survival,LANA-H2A inh,DAGLB inh
CCCC[C@@H]1C=C(C(=O)O)[C@H](c2ccc(Cl)cc2)N1S(=O)(=O)c1ccc(C)cc1,3,8,84*,5
O=C(CSc1nnc(C2CC2)n1-c1ccccc1)N1CCNC1=O,3,0,47*,2
CCCN(CCC)Cc1cc(=O)oc2cc(C)cc(C)c12,.,2,.,.
CC(C)n1nnnc1SCC(=O)N(C)C1CCS(=O)(=O)C1 (stereo unspecified),-5,8,1,-2
CC(C)NC(=O)c1ccc(NC(=O)CC2SC(N3CCCC3)=NC2=O)cc1 (stereo unspecified),-6,1,+,-2
O=C(c1cccn2c(=O)c3cc4ccccc4cc3nc12)N1CCN(c2ccccc2)CC1,1,.,13*,.
CC(C)NC(=O)c1nn2c(C(F)(F)F)cc(-c3ccco3)nc2c1Cl,-2,2,43*,0
Cc1ccc(N(CC(=O)Nc2cc(Cl)ccc2Oc2ccccc2)S(C)(=O)=O)c(C)c1,17,-1,-6,-8
CC(C)(C)OC(=O)NCCCC[C@H](NC(=O)c1[nH]cnc1C(=O)Nc1ccccc1)C(=O)OC(C)(C)C,37*,-2,0,-6
Cc1ccc2c(c1)N(C(C)C(=O)NCc1ccc3c(c1)OCO3)C(=O)CO2 (stereo unspecified),3,0,-7,-1
Cc1cc(C(=O)CSc2nnnn2C)c(C)n1-c1ccc2c(c1)OCCO2,1,0,0,-3
O=c1c(-c2ccccc2)c(O)c2cccc3c2n1CCC3,-10,2,20*,1
Cc1ccc(CCN2CC(C(=O)NC3CCCCC3)CC2=O)cc1 (stereo unspecified),1,0,22*,-2
O=C(CCN1C(=O)[C@@H]2Cc3ccccc3CN2C1=O)N[C@H](C(=O)O)c1ccccc1,-8,1,1,-1
COc1ccccc1C1C(C#N)=C(N)Oc2c1oc(CO)cc2=O (stereo unspecified),13,-1,12*,0
CC(C)C(=O)Nc1ncc(Cc2ccccc2Cl)s1,-2,0,-1,3
CCn1cc(CN2CCC(n3nccc3NC(=O)c3cccc(F)c3)CC2)cn1,0,1,-5,0
CC1CCC(NCCNC(=O)c2ccco2)CC1 (stereo unspecified),11,0,0,2
CCc1ccc2[nH]c(=O)c(C3C(C#N)=C(N)Oc4c3ccc3cccnc43)cc2c1 (stereo unspecified),6,4,5,44*
CCn1nc(C)c(CNC(=O)C2CCC(=O)N(CCc3ccc(OC)cc3)C2)c1C (stereo unspecified),4,0,-7,1
Cc1nc2ccccc2c2c1C(=O)N(c1ccc(C(=O)O)cc1)C2=O,-1,0,-3,0
CC(C)NC(=O)CSc1ccccc1C(=O)N1CCN(S(=O)(=O)/C=C/c2ccccc2)CC1,-2,5,17*,-3
Nc1ccccc1C(=O)NNC1=C(C(=O)C(F)(F)F)CCC1,46*,0,0,-6
O=C(NCc1ccccn1)c1cccc(NS(=O)(=O)c2cccc(Cl)c2)c1,-1,0,0,2
CC(OC(=O)c1ccc(S(=O)(=O)N2CCCCC2)cc1)C(=O)Nc1ccc(C(N)=O)cc1 (stereo unspecified),.,40*,.,-2
SMILES,HDAC3 inh,hiPSC survival,LANA-H2A inh,DAGLB inh
CN1OC[C@@H]2CN(Cc3ccc(Cl)cc3)[C@H](c3ccc(-n4ccnc4)cc3)C[C@@H]21,.,3,.,.
COc1cc(C(=O)Nc2ccc(C)c(S(=O)(=O)N(C)C)c2)ccc1OCC(=O)N1CCOCC1,4,0,6,0
COc1ccccc1C(=O)NCCC(=O)N(C)CC(=O)Nc1ccccc1Br,-1,1,1,5
COc1ccc(NC2=C(Cl)C(=O)N(c3ccccc3)C2=O)c(OC)c1,-8,1,15*,4
COc1ccc(C(CNC(=O)c2ccc(S(=O)(=O)N3CCCC3)cc2)N(C)C)cc1OC (stereo unspecified),-3,0,-1,-3
COc1ccc(C(=O)N2CCC(C)(C(=O)O)C2)c(OC)c1 (stereo unspecified),.,-1,.,.
COc1ccc(C2SCC(=O)N2c2ccc(F)cc2)cc1 (stereo unspecified),4,0,1,-2
O=C(CSCCO)Nc1cccc([N+](=O)[O-])c1,0,2,5,2
CCOc1cnn(-c2ccccc2)c(=O)c1Cl,-3,58*,7,-4
CC(C)(C)c1ccc(OCCC(=O)Nc2ccc(N3CCOCC3)cc2N2CCOCC2)cc1,5,0,-2,5
CCCCN(C(=O)C1CC(=O)N(c2ccc3c(c2)OCCO3)C1)c1c(N)n(CCCC)c(=O)[nH]c1=O (stereo unspecified),3,0,25*,-1
CN1CCCN(C(c2ccccc2)c2ccc(Cl)cc2)CC1 (stereo unspecified),.,-4,29*,3
COc1ccc(-n2c(=S)[nH]c3cc(C(=O)Nc4ccc(OC)c(OC)c4)ccc3c2=O)cc1,1,-1,126*,20
